From PubChem BioAssay (NCI) come the findings set out here.

The panel holds about 83,000 compounds, 20% with a hit somewhere; the sample as a whole holds those more often.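 Negative percent growth values reflect cell death: -40 means 40% of the cells present at the start died, and -100 means all died.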 Values without a mark were called inactive. Active and inactive are the calls of the source. The calls were made as follows: active = growth percent below 10; inactive = the rest.

Some test systems named below: DU-145 prostate; K-562 leukemia; MALME-3M melanoma; MDA-MB-231 breast; RXF 393 renal; SF-268 CNS; SF-295 CNS; SF-539 CNS; UACC-257 melanoma; M14 melanoma; HCT-15 colon; SNB-75 CNS; SNB-19 CNS; U251 CNS; PC-3 prostate; LOX IMVI melanoma; SK-MEL-28 melanoma; SK-MEL-5 melanoma; UACC-62 melanoma; HT29 colon.
Experiment in all cases: NCI-60 one-dose screen, 48 h (100 = growth as untreated, 0 = no growth, -100 = all killed)
Conditions in all cases: 10 µM unless noted

With `CC1(C)CC(=O)C2=C(C1)Nc1cc3c(cc1C2c1ccc(F)cc1)OCO3` (stereo not drawn), the growth was 117% in the experiment on DU-145 prostate; 87.8% with K-562 leukemia; 81.2% in the experiment on MALME-3M melanoma; 108% with MDA-MB-231 breast; 82.3% with RXF 393 renal; 92.5% in the experiment on SF-268 CNS. Besides, the growth with SF-295 CNS was 64.3%; in the experiment on SF-539 CNS it was 102%; with UACC-257 melanoma, 110%; with M14 melanoma it was 115%; in the experiment on HCT-15 colon, 93.9%; with SNB-75 CNS it was 77.3%. The growth with SNB-19 CNS is 96.5%; in the experiment with U251 CNS, 90.6%; in the experiment with PC-3 prostate, 93.5%; in the experiment with LOX IMVI melanoma, 99.1%; in the experiment on SK-MEL-28 melanoma it was 92.6%.
For `COc1cc(-c2nc3ccccc3o2)cc(CN2CCN(c3ccccc3)CC2)c1O`, the growth in the experiment with DU-145 prostate is 71.8%; in the experiment with K-562 leukemia it was 40.1%; in the experiment on MALME-3M melanoma, 63%; in the experiment with MDA-MB-231 breast, 69.3%; in the experiment on RXF 393 renal, 107%; with SF-268 CNS, 83.3%. Moreover, the growth is 36.2% in the experiment on SF-295 CNS; 94.7% in the experiment on SF-539 CNS; 86.7% in the experiment with UACC-257 melanoma; 52.5% in the experiment on M14 melanoma; 43.6% in the experiment with HCT-15 colon; 65.7% with SNB-75 CNS. Moreover, the growth was 82.6% with SNB-19 CNS; 52.6% in the experiment on U251 CNS; 40.4% in the experiment on PC-3 prostate; 31.7% in the experiment on SK-MEL-5 melanoma; 34% in the experiment on UACC-62 melanoma; 87.2% in the experiment with SK-MEL-28 melanoma.
Regarding `COC1(OC)C2(Cl)C=C(c3ccccc3)C1(Cl)C(Cl)=C2Cl` (stereo not drawn), the growth was 113% in the experiment on DU-145 prostate; 88.8% in the experiment with K-562 leukemia; 97.9% in the experiment with MALME-3M melanoma; 110% in the experiment on MDA-MB-231 breast; 104% in the experiment with RXF 393 renal; 101% in the experiment with SF-268 CNS. Also, the growth with SF-295 CNS was 93.9%; with SF-539 CNS, 91.5%; in the experiment on UACC-257 melanoma it was 90.1%; in the experiment with M14 melanoma it was 97.2%; in the experiment on HCT-15 colon it was 119%; with HT29 colon it was 83.5%. Besides, the growth in the experiment with SNB-19 CNS is 102%; in the experiment with PC-3 prostate it was 86.2%; with SK-MEL-5 melanoma it was 104%; in the experiment with UACC-62 melanoma, 96.6%; in the experiment on LOX IMVI melanoma, 90%; in the experiment on SK-MEL-28 melanoma it was 102%.
With `O=S(=O)(Nc1ccccc1Cl)c1ccc(-c2cnc(C3CC3)o2)cc1`, the growth was 13.5% in the experiment with DU-145 prostate; 20.1% in the experiment with K-562 leukemia; 47.3% in the experiment on MALME-3M melanoma; 34.8% in the experiment on MDA-MB-231 breast; -27% (active) in the experiment with RXF 393 renal; 53.5% with SF-268 CNS. For the same compound, the growth is 12.2% in the experiment with SF-295 CNS; -22.7% (active) in the experiment on SF-539 CNS; 69.4% with UACC-257 melanoma; 19% with M14 melanoma; 24.4% in the experiment with HCT-15 colon; 12.5% in the experiment with HT29 colon. Further, the growth was 39.2% with SNB-19 CNS; 25% in the experiment on U251 CNS; 19.6% in the experiment with PC-3 prostate; 17.3% in the experiment on SK-MEL-5 melanoma; 40.2% in the experiment on UACC-62 melanoma; 44.5% with LOX IMVI melanoma. Also, in the experiment with SK-MEL-28 melanoma, the growth was 59.3%.
Take `COc1ccc(/C=C2\SC(=O)N(CN3CCN(c4cc5c(cc4F)c(=O)c(C(=O)O)cn5C4CC4)CC3)C2=O)cc1`: the growth in the experiment with DU-145 prostate was 109%; in the experiment with K-562 leukemia, 114%; in the experiment on MALME-3M melanoma, 97.6%; with MDA-MB-231 breast, 106%; in the experiment on RXF 393 renal, 108%; with SF-268 CNS, 99%. For the same compound, the growth in the experiment with SF-295 CNS was 99.6%; in the experiment with SF-539 CNS it was 107%; with UACC-257 melanoma it was 96.7%; with M14 melanoma it was 88.6%; in the experiment on HCT-15 colon it was 106%; in the experiment on HT29 colon, 111%. The growth was 100% with SNB-19 CNS; 99.8% with U251 CNS; 97.6% in the experiment with PC-3 prostate; 98.1% in the experiment with UACC-62 melanoma; 79.9% in the experiment on LOX IMVI melanoma; 112% with SK-MEL-28 melanoma.
As to `Oc1cccc(Nc2nc(-c3ccccn3)cs2)c1`, the growth with DU-145 prostate was 122%; with K-562 leukemia, 93.8%; in the experiment on MALME-3M melanoma it was 109%; with MDA-MB-231 breast, 98%; with RXF 393 renal, 113%; with SF-268 CNS, 110%. The growth in the experiment on SF-295 CNS is 99.4%; in the experiment with SF-539 CNS, 98.3%; in the experiment with UACC-257 melanoma, 110%; in the experiment with M14 melanoma, 111%; in the experiment on HCT-15 colon it was 78.3%; in the experiment on SNB-75 CNS, 94.3%. The growth in the experiment on SNB-19 CNS was 98.8%; in the experiment on U251 CNS, 101%; in the experiment on PC-3 prostate, 94.5%; in the experiment with SK-MEL-5 melanoma it was 91.1%; in the experiment on LOX IMVI melanoma it was 93.9%; in the experiment on SK-MEL-28 melanoma, 111%.
For the compound `COc1cc(OCc2cccc(-c3ccc(C(O)c4nccs4)cc3)c2C)cc(OC)c1C=O` (stereo not drawn), the growth was 53.6% in the experiment with DU-145 prostate; 18% with K-562 leukemia; 7.88% (active) in the experiment on MALME-3M melanoma; 54.5% with MDA-MB-231 breast; 59.5% in the experiment with RXF 393 renal; 65% with SF-268 CNS. Moreover, the growth in the experiment with SF-295 CNS is 35.1%; in the experiment with SF-539 CNS, 69.4%; with UACC-257 melanoma, 13.3%; in the experiment on M14 melanoma, 32%; in the experiment with HCT-15 colon, 32.3%; with SNB-75 CNS it was 69.6%. The growth in the experiment on SNB-19 CNS was 70.4%; in the experiment with U251 CNS, 60.6%; with PC-3 prostate it was 52.2%; in the experiment with SK-MEL-5 melanoma, -78.1% (active); in the experiment on UACC-62 melanoma, -4.45% (active); in the experiment with LOX IMVI melanoma, 48.8%. In the experiment with SK-MEL-28 melanoma, the growth was 57.3%.
As to `C=CC(=O)N1CC2(CC(n3nc(-c4ccc(Oc5ccccc5)cc4)c4c(N)ncnc43)C2)C1`, the growth in the experiment on DU-145 prostate is 11%; in the experiment with K-562 leukemia, 17.7%; with MALME-3M melanoma, 12.7%; in the experiment with MDA-MB-231 breast it was 3.31% (active); in the experiment on RXF 393 renal, -19.4% (active); with SF-268 CNS it was 10.9%. For the same compound, the growth is 70.4% with SF-295 CNS; 10.1% in the experiment on SF-539 CNS; 5.54% (active) with UACC-257 melanoma; 14.8% in the experiment with M14 melanoma; 29.2% in the experiment with HCT-15 colon; -13.6% (active) in the experiment with SNB-75 CNS. Besides, the growth was 36.6% with SNB-19 CNS; 21% in the experiment with U251 CNS; 51.3% in the experiment on PC-3 prostate; 7.95% (active) with UACC-62 melanoma; -17.8% (active) in the experiment with LOX IMVI melanoma; 29% with SK-MEL-28 melanoma.
As for `COc1cc(C(F)(F)F)ccc1-c1cc(-c2ccc(F)cc2)n[nH]1`, the growth with DU-145 prostate is 95.7%; with K-562 leukemia, 97.5%; with MALME-3M melanoma it was 90.8%; in the experiment with MDA-MB-231 breast it was 80.2%; in the experiment on RXF 393 renal, 92.4%; in the experiment with SF-268 CNS, 101%. Also, the growth is 97.6% with SF-295 CNS; 91.2% with SF-539 CNS; 82.5% in the experiment with UACC-257 melanoma; 93.1% in the experiment on M14 melanoma; 73.3% with HCT-15 colon; 74.4% in the experiment with SNB-75 CNS. For the same compound, the growth with SNB-19 CNS was 77.9%; in the experiment on U251 CNS it was 80%; in the experiment with PC-3 prostate, 76%; in the experiment on UACC-62 melanoma, 83.9%; in the experiment on LOX IMVI melanoma it was 96.9%; in the experiment on SK-MEL-28 melanoma it was 102%.
